# Only some compounds are listed: those with a hit (about 3.5% of all), similar ones and a draw of the others.
# mHTT CaM bind: mHTT-calmodulin interaction abrogation; actives 3.6% (n = 190,000); P42858; AlphaScreen His-mHTT/GST-CaM binding, luminescence; inhibition, % at 15 µM;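 also: 0% = both proteins with DMSO and 100% = one protein alone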
# Target sequence (P42858 whole entry, looked up, stated change not applied): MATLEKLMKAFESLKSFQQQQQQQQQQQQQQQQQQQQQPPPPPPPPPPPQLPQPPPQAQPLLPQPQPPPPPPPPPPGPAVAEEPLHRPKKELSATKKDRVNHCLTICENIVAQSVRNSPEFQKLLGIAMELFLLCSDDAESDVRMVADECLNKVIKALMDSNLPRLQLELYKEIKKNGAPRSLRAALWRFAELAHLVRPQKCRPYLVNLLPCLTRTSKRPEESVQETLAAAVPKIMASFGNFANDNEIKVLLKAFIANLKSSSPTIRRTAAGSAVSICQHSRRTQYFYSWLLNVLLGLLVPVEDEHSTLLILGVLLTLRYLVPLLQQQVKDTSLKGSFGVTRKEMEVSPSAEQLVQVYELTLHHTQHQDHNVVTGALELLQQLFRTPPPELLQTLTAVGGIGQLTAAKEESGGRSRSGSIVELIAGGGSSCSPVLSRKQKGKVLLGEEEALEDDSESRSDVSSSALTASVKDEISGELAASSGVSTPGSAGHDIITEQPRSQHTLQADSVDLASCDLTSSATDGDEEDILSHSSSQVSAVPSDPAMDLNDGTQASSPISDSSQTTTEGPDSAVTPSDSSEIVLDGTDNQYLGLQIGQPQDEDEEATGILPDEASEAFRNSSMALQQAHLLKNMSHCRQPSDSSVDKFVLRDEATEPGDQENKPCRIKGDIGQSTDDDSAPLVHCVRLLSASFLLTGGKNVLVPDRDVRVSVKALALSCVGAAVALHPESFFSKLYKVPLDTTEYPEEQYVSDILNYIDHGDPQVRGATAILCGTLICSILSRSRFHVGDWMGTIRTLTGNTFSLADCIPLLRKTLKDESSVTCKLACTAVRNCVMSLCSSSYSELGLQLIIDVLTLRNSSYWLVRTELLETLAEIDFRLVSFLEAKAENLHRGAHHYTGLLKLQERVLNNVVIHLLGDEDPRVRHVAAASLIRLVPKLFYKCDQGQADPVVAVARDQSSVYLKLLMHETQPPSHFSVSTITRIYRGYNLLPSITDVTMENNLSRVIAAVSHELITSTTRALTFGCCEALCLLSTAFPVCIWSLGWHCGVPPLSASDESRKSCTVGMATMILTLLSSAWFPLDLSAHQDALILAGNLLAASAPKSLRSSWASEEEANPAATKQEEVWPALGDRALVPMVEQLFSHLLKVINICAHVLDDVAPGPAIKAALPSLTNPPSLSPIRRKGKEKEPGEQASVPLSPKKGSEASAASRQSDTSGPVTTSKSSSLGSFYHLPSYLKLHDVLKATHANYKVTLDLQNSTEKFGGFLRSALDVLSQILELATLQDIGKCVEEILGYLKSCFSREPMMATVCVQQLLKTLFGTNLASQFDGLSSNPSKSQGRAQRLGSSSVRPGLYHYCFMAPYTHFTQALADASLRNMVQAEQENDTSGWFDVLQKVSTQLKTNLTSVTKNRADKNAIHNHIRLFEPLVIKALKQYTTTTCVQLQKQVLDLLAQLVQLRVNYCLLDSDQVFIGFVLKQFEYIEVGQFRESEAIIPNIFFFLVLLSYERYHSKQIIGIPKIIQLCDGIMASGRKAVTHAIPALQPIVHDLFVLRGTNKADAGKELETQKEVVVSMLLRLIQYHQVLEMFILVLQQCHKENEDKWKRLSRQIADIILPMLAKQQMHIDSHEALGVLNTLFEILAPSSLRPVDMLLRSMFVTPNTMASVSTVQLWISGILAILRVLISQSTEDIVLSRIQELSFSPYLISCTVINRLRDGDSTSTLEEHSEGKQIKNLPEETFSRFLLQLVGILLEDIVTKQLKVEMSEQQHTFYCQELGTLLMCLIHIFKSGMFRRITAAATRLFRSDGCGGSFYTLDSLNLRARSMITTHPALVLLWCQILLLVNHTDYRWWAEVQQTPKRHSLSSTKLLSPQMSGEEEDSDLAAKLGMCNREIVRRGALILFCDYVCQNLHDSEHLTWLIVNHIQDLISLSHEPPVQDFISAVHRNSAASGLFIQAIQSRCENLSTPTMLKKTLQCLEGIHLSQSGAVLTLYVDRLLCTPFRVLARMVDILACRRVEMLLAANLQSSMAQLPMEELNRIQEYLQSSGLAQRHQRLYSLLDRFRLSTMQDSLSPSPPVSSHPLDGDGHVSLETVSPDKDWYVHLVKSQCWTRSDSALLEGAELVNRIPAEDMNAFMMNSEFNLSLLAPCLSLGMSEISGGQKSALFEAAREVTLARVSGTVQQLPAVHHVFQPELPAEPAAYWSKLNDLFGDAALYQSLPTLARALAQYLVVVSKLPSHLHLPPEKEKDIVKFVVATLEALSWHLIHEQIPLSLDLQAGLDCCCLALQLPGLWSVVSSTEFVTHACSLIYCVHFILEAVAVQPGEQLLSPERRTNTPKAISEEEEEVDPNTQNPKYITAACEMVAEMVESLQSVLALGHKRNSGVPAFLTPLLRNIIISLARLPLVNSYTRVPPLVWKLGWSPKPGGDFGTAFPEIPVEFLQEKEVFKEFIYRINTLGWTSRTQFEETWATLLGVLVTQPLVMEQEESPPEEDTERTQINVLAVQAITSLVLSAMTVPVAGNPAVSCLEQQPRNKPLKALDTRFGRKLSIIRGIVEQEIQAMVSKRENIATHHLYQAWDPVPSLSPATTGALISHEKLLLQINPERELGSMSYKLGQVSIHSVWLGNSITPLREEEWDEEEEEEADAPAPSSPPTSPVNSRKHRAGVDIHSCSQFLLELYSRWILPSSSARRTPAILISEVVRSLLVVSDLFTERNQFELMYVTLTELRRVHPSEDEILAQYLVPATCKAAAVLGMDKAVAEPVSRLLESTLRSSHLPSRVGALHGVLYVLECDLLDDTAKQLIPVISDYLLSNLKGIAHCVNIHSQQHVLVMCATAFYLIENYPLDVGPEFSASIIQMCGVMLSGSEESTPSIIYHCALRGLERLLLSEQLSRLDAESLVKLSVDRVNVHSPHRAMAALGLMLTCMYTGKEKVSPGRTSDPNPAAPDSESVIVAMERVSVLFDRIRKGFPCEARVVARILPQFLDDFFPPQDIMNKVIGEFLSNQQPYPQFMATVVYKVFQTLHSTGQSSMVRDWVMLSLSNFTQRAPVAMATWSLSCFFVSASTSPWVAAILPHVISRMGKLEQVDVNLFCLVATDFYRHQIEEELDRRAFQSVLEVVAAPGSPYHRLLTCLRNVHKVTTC
# Pf apPOL inh: Pf-apPOL DNA polymerase inhibition; Recombinant Pf-apPOL, molecular beacon fluorescence, 1.5 h; inhibition, % at 10 µM; actives 0.25% (n = 210,000)
# * marks the source's active call; other numbers are inactive results; . = not tested or not shown. Rule as the data show it: active = inhibition above about 50%; inactive = the rest.
SMILES,mHTT CaM bind,Pf apPOL inh
O=C1N(Cc2ccccc2)c2ccccc2C1(Cc1ccccc1)c1ccccc1 (stereo not given),.,-0.5
Cc1ccc(CNC(=O)C2CCCN(C(=O)c3cccc(C(F)(F)F)c3)C2)cc1 (stereo not given),32.0,10.9
Clc1ccccc1CSc1nc(NCc2ccco2)c2ccccc2n1,19.0,-3.6
O=C1OC(c2ccccc2)=N/C1=C\c1cc2ccccc2nc1N1CCOCC1,-1.0,-10.5
Nc1nc2ccccc2n1Cc1ccc(Br)cc1,20.6,-16.6
COc1ccc(-c2cc(C(=O)O)c3cc(C)ccc3n2)cc1,-3.4,-5.4
COc1ccc(C2C=C(c3ccc(Cl)cc3)Nc3nc(CCCO)nn32)cc1OC (stereo not given),52.0*,12.3
O=S(=O)(Nc1ccc(Cl)cn1)c1ccc2[nH]c3c(c2c1)CCCC3,54.9*,-1.6
CCCNC(=O)c1cc2n(n1)C(C(F)(F)F)CC(c1ccc(C)cc1)N2 (stereo not given),9.0,0.8
CCCn1c(N2CCC(C(=O)N3CCCCC3)CC2)nc2ccccc21,-1.4,-7.3
O=C(Nc1ccccc1)c1cccc2c3c([nH]c12)CCCC3,76.2*,-1.4
O=C(NCc1ccccc1)c1cccc(Br)c1,-15.7,-4.8
O=C(CSC1=NCCS1)NCCSCc1ccco1,.,-3.4
CCCCNC(=O)c1nnn(-c2ccc(C)c(C)c2)c1-c1ccncc1,-6.7,-2.8
Cc1nnc(-c2cccn2CC(=O)N2CCCCCC2)o1,0.9,1.1
COc1cccc(/C=C2\C(=O)NN(c3ccc(C)c(C)c3)C2=O)c1,9.0,-4.6
O=[N+]([O-])c1ccc2nc(-c3ccccc3)[nH]c2c1,11.0,30.9
CC1(C)OCC2(CO1)CN(C(=O)C(C)(C)Oc1ccc(Cl)cc1)C2,-5.1,-0.1
COc1ccc(C2=N/C(=C\c3ccc(C)o3)C(=O)O2)c(Cl)c1,-3.0,-4.8
COc1ccccc1C1CC(c2ccccc2F)=NN1C(=O)CN1CCCCC1 (stereo not given),25.9,-3.2
COc1cc(C2CC(=O)Nc3cc(C)c(C)cc32)cc(Br)c1OC (stereo not given),98.3*,-7.8
CCn1cc(Cn2nc(C)c(N)c2C)c(C)n1,-1.2,.
O=C(Cc1ccc(Cl)cc1)Nc1cc(F)c2nc(N3CCOCC3)ccc2c1,-2.4,-3.1
Clc1ccc(CN2CCc3nc(Nc4ccc5c(c4)OCO5)ncc3C2)cc1,36.3,-1.4
O=c1[nH]c(=O)n(-c2ccccc2F)c(O)c1C=C1C=Nc2ccc(Br)cc21,100.0*,5.2
SMILES,mHTT CaM bind,Pf apPOL inh
Cc1ccc(O)c(N=Cc2cc3c(cc2[N+](=O)[O-])OCO3)c1,99.0*,-2.8
Cc1cc(C(=O)NC2CCN(Cc3c(F)cccc3Cl)CC2)nn1-c1ccccc1,.,-14.0
CCOC(=O)c1ccccc1NC(=O)CSc1nnc(-c2c[nH]c3ccccc23)n1C,1.2,-11.4
COc1ccc(S(=O)(=O)Nc2ccc3oc(=O)sc3c2)cc1,6.0,-6.1
CC(C)c1noc(-c2cccnc2N2CCCN(Cc3ccccc3Cl)CC2)n1,60.9*,2.1
O=C(c1cnccn1)N1CCN(c2cc(-n3cccn3)ncn2)CC1,-10.0,-0.2
COc1cc(/C=C(\C#N)c2nc(-c3ccc(Br)cc3)cs2)ccc1O,2.9,-2.1
CC(C)c1ccc(S(=O)(=O)NCCC2CCN(C(=O)c3ccccc3)CC2)cc1,50.8*,-1.1
O=C(C=Cc1ccc([N+](=O)[O-])cc1)c1cc2ccccc2oc1=O,1.6,0.9
CCOc1ccccc1S(=O)(=O)N1CCc2nc(NC(=O)c3cnccn3)sc2C1,50.1*,18.5
COc1ccc(C2=NN(C(=O)CCCC(=O)O)C(c3ccccc3OC)C2)cc1OC (stereo not given),7.1,-11.7
COc1ccccc1C1CC(c2ccc(C)c(C)c2)=NN1C(=O)CN(C)C(C)=O (stereo not given),65.6*,-4.9
COc1ccc(S(=O)(=O)N2CCN(c3ccccc3)CC2)cc1[N+](=O)[O-],4.4,-6.5
Cn1nc(-c2nc(-c3cccc(F)c3)no2)c2c1CCN(C(=O)c1cccc(F)c1)C2,4.1,-5.6
CSc1nnc2c(n1)OC(c1ccc(Br)o1)N(C(C)=O)c1ccccc1-2 (stereo not given),8.0,4.6
CSc1ccc(N2CC(c3nnc(NC(=O)c4cccc(Cl)c4)o3)CC2=O)cc1 (stereo not given),53.3*,-1.1
CCN(CC)c1ccc(CN2CCN(C)CC2)cc1,67.9*,0.4
O=C(Nc1cccs1)Nc1nnc(SCC(=O)N2CCCC2)s1,-9.3,-0.5
COC(=O)c1cc(Nc2cccc(F)c2)c2cccc(F)c2n1,-7.1,0.9
Cc1cc(OCC(O)CN2CCN(Cc3ccc4c(c3)OCO4)CC2)ccc1Cl (stereo not given),90.2*,-7.5
COc1ccc(CCC(=O)NCCCOc2cccc3cccnc23)cc1,2.0,-4.7
COc1ccc(Oc2coc3c(CN4CCCCCC4)c(O)ccc3c2=O)cc1,97.0*,-3.4
